# Bioassay records as filed in PubChem.
# APOBEC3G inh = APOBEC3G DNA deaminase inhibitors, primary screen, biochemical, fluorescence, single-stranded DNA substrate, uHTS; recombinant A3G, ssDNA deamination FAM/TAMRA fluorescence; AID 493012, 2011; DNA dC->dU-editing enzyme APOBEC-3G (Homo sapiens), Q9HC16; 0.28% of 330,000 active; inhibition, % at 20 µM;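 active means inhibition of at least 40% at 20 µM, with no more than 30% in the related APOBEC3A deaminase screen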
# Target sequence (Q9HC16 whole entry, looked up): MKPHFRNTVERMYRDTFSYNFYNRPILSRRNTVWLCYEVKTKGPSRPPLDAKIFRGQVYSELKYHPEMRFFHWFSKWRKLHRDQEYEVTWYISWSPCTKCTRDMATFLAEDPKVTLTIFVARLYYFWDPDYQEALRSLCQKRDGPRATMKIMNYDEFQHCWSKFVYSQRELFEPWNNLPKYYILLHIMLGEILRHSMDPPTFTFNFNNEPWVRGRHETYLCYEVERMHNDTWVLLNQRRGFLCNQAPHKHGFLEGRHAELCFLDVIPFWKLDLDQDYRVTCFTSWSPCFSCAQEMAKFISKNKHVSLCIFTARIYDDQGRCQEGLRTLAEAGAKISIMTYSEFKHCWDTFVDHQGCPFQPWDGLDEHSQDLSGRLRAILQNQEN
# A3A deaminase = APOBEC3A ssDNA deaminase inhibitors, primary screen, selectivity assay for APOBEC3G inhibitor project, biochemical, FAM/TAMRA oligo cleavage fluorescence | inhibition, % at 20 µM | recombinant A3A, FAM/TAMRA ssDNA deamination fluorescence | AID 493011, 2011 | DNA dC->dU-editing enzyme APOBEC-3A (Homo sapiens), P31941 | 0.41% of 330,000 active;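 active means at least 40% inhibition at 20 µM here, with at most 30% in a related deaminase screen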
# Wnt bcat act = Wnt/beta-catenin pathway activators, primary screen, cell-based, plate reader, single point | Wnt/beta-catenin reporter cell assay, activator | activation, % at 9.35 µM | 1.2% of 300,000 active; in the data active means activation above about 30%, passing the limit was not always enough; inconclusive means no clear call, values can overlap the other calls
# MITF TRPM1 HTS = activators of MITF-driven TRPM1 promoter reporter, primary screen, cell-based, SK-MEL-5, luciferase, single point. 0.75% of 300,000 active. SK-MEL-5 TRPM1-promoter luciferase, 24 h; % of positive control, neutral wells = 0. activation, % at 12.5 µM. AID 588334, 2011;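 active means mean activation of at least 80% with every replicate also reaching 80%; inconclusive means mean reaches 80% but some replicate falls short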
# PHOSPHO1 block = PubChem AID 1565; Phosphoethanolamine/phosphocholine phosphatase (Homo sapiens), Q8TCT1; recombinant PHOSPHO1, absorbance phosphatase assay; inhibition, % at 13.3 µM; 1.1% of 290,000 active; in the data active means inhibition above about 60%
# Target sequence (Q8TCT1 whole entry, looked up): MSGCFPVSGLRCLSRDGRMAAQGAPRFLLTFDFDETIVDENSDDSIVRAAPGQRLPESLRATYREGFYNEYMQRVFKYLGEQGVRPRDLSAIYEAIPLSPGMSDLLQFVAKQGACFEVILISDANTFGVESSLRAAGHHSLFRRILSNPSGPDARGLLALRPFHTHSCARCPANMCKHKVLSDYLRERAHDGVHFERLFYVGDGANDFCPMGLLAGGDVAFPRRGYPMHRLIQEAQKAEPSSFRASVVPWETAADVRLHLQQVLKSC
# esBAF inh = Bmi1 luciferase reporter increase in mESCs, primary screen, esBAF inhibitor project, mouse ES cells, Bmi1 luciferase knock-in, single point; 24 h; 100% = twice the neutral-well signal; reporter increase, % at 12.5 µM; 2% of 350,000 active; in the data active means activation above about 40%; inconclusive means no clear call, values can overlap the other calls;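 further: a rise in the Bmi1 reporter signal indicates esBAF inhibition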
# Hits are given with their value; 0 = inactive; ? = inconclusive; - = no result shown. Rows were chosen to be rich in hits. Some 3.6% of all compounds tested hit in one or more screens of this group.
SMILES,APOBEC3G inh,A3A deaminase,Wnt bcat act,MITF TRPM1 HTS,PHOSPHO1 block,esBAF inh
CC(C)CC(=O)Nc1ccc(C(=O)NNC(=S)NC(=O)C2CCCCC2)cc1,0,0,-,0,93.0,0
COCCNC(=O)C[C@H]1CC[C@H]2[C@@H](COC[C@@H](O)CN2S(=O)(=O)c2ccccc2C)O1,-,-,-,-,-,0
COc1ccc(CCn2c(C)cc(C(=O)CSc3nnnn3-c3ccccc3)c2C)cc1,0,0,-,-,71.3,0
CC(=O)NCCNC(=O)c1ccc(CSc2ccc(Cl)cc2)cc1,0,0,0,0,0,53.7
CCOC(=O)N1CCC(Nc2ncnc3c2cnn3-c2ccccc2)CC1,0,0,-,0,0,0
CCc1ccc2c(c1)C(=O)c1ccccc1C2=O,0,0,74,0,0,-
O=C(c1cnccn1)N1C[C@H]2[C@@H](c3ccccc31)[C@@H](CO)N2Cc1ccc2c(c1)OCO2,-,-,-,-,-,0
COc1ccc(OC)c2nc(-c3ccc4c(c3)OCO4)ccc12,0,0,47.5,0,0,0
O=Cc1ccccc1OCc1ccc2c(c1)OCO2,0,0,0,-,0,70.0
CCC1(c2ccccc2)NC(=S)N(c2ccc(C)cc2)N1 (stereo unspecified),0,0,0,0,0,44.9
COc1ccc(S(=O)(=O)Nc2ccc3c(c2)C(=O)N([C@H](C)CO)C[C@H](C)[C@@H](CN(C)C(=O)Nc2cccc4ccccc24)O3)cc1,-,-,-,-,-,0
Cc1ccc(S(=O)(=O)NC(CC(C)C)C(=O)Oc2ccc3c4c(c(=O)oc3c2)CCC4)cc1 (stereo unspecified),0,0,0,0,60,0
O=c1nc2sc3ccccc3n2c(=O)n1-c1ccc(Cl)cc1,0,0,0,114.4,0,45.6
Cn1ccnc1Sc1nc2ccccc2nc1NS(=O)(=O)c1ccccc1,0,0,0,0,73.4,-
C[C@@H]1CCCCO[C@@H](CN(C)C(=O)Nc2ccc3c(c2)OCO3)[C@H](C)CN([C@H](C)CO)C(=O)c2cc(NC(=O)Nc3ccccc3)ccc2O1,-,-,-,-,-,0
C[C@H](CO)N1C[C@H](C)[C@H](CN(C)S(=O)(=O)c2ccc(F)cc2)Oc2ccc(N(C)C)cc2C1=O,-,-,-,-,-,0
Cc1ccc(N=Cc2nc(-c3ccco3)oc2O)cc1,0,0,37,104,0,48
C[C@@H]1CCCCO[C@@H](CN(C)CC2CCCCC2)[C@H](C)CN([C@H](C)CO)C(=O)c2cc(NC(=O)c3ccncc3)ccc2O1,-,-,-,-,-,0
Cc1cc(NCc2ccccc2)n2ncc(-c3ccccc3)c2n1,0,0,0,104.5,0,0
Cc1ccc2c(c1)sc1nc(=O)n(-c3cccc(Cl)c3)c(=O)n12,0,0,-,102.6,0,69.4
Cc1ccc(C2CC(c3cccs3)=NN2C(=O)CCl)cc1 (stereo unspecified),0,0,0,0,0,62
Cc1ccccc1-c1ccc2c(c1)O[C@@H](CN(C)C(=O)C1CC1)[C@H](C)CN([C@H](C)CO)S2(=O)=O,-,-,-,-,-,0
O=c1c2ccccc2sn1-c1cccc(Cl)c1,-,-,0,-,-,0
COc1cc(Cl)ccc1OCc1cc(C(=O)N(C)CCc2cnn(C)c2)no1,0,0,0,0,0,88
CN1CCN(C(=O)C(N)Cc2ccccc2)CC1 (stereo unspecified),0,0,0,0,63,-
SMILES,APOBEC3G inh,A3A deaminase,Wnt bcat act,MITF TRPM1 HTS,PHOSPHO1 block,esBAF inh
CC(C)(C)c1ccc2c(c1)C(=O)c1ccccc1C2=O,0,0,?,0,0,0
C[C@@H]1CN([C@H](C)CO)C(=O)c2cccc(NS(=O)(=O)c3ccc(Cl)cc3)c2O[C@@H]1CN(C)S(C)(=O)=O,-,-,-,-,-,0
O=c1c2ccccc2sn1-c1ccccc1F,-,-,0,-,-,0
COc1ccc(-c2cn[nH]c2C)cc1,0,0,0,-,0,-
O=[N+]([O-])c1cccc(-c2csc(Nc3ccccc3)n2)c1,0,0,0,0,0,52.4
O=C(Cn1cnc2c(nnn2-c2cccc(Cl)c2)c1=O)N1CCOCC1,0,0,56,0,0,0
Cc1cccc(S(=O)(=O)N[C@H]2CC[C@@H](CCNS(=O)(=O)c3ccccc3F)O[C@@H]2CO)c1,-,-,-,-,-,0
N/C(=N\OC(=O)c1cccc(F)c1)c1cccc([N+](=O)[O-])c1,0,0,0,-,0,61
CN1[C@@H]2Cn3c(ccc(-c4ccncc4)c3=O)[C@H]1[C@@H](C(=O)NCCc1ccccc1)[C@@H]2CO,-,-,-,-,-,0
O=C(NN=Cc1ccccc1Cl)c1ccccc1,-,-,62.9,-,-,-
Cc1cc(N2CCN(C(=O)c3ccco3)CC2)n2ncc(-c3ccccc3)c2n1,0,0,0,-,0,50
COCCNC(=O)C[C@H]1CC[C@H]2[C@@H](COc3ccc(NC(=O)c4cnccn4)cc3C(=O)N2C)O1,-,-,-,-,-,0
CCOC(=O)CSc1nnc(Cc2ccc(OC)cc2)n1-c1ccccc1,0,0,0,-,78.7,-
CSc1nnc2c(n1)[nH]c1c(C)cccc12,0,0,-,0,0,0
CSc1ccc(/C=C/C(=O)c2ccc(O)cc2)cc1,0,0,-,94,0,-
COC(=O)CSc1nc(N)nc(C)c1Cl,0,0,0,0,0,-
CC1CC(C)CN(c2ccc(-n3cnnn3)cc2[N+](=O)[O-])C1 (stereo unspecified),0,0,-,0,60,0
C=CCSC1=N/C(=C\C=C\c2ccco2)C(=O)S1,0,0,-,0,70,0
O=C(c1ccc(Cl)cc1)c1coc2ccc(O)cc12,0,0,-,87,0,0
CC=Cc1ccc2n(c1=O)C[C@H]1[C@H](CO)[C@@H](C(=O)N3CCN(C)CC3)N(Cc3ccccc3F)[C@@H]21 (mixture of isomers),-,-,-,-,-,0
COc1ccc(CNC(=O)C[C@@H]2C[C@H]3c4cc(NS(=O)(=O)c5ccc(F)cc5)ccc4O[C@H]3[C@H](CO)O2)cc1,-,-,-,-,-,0
CC(=O)c1c(C)[nH]c(C(=O)OCC(=O)NCc2cccs2)c1C,0,0,0,0,-,55
O=C(NC(=S)Nc1cccc(Cl)c1N1CCCCC1)c1ccco1,0,0,0,0,0,-
CCS(=O)(=O)Nc1ccc2c(c1)OC[C@H](C)NC[C@@H](C)[C@@H](OC)CN(C)C2=O,-,-,-,-,-,0
C[C@@H]1CN([C@@H](C)CO)C(=O)c2cc(C#CCc3ccccc3)cnc2O[C@@H]1CN(C)C(=O)Cc1cccnc1,-,-,-,-,-,0
COc1cccc(NC(=O)N(C)C[C@H]2Oc3cc(-c4cccc(C(=O)N(C)C)c4)ccc3S(=O)(=O)N([C@@H](C)CO)C[C@H]2C)c1,-,-,-,-,-,0
COc1ccc(C(=O)c2cc3cccc(OC)c3o2)cc1,0,0,0,0,0,60
